Values joined by “and” are separate entries in the source; they are usually repeats but may differ in a detail not shown here. Equal values may be shown once. Inconclusive results are not listed. Active and inactive are the calls of the source. Unless noted, calls come from the whole dose curve; as a rule, active = well fitted curve in the direction sought with a large enough effect; inconclusive = small, poorly fitted or top-dose-only effect, or another doubt; inactive = no such curve, though single readings can be large; an effect the other way counts as inactive or inconclusive.

This note sets out measurements from PubChem BioAssay (NCATS).

The nature of experiment [1]: qHTS to identify inhibitors of the type 1 interferon - major histocompatibility complex class I in skeletal muscle: primary screen against the NCATS Mechanism Interrogation Plate v5.0 (MIPE) Libary (AID 1347411).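 For activity change, negative = inhibition: plate controls were vehicle for no effect and reference inhibitor for full effect.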 Note: nearly all actives have a fitted effect of over 65% in size. Note: potency is the fitted concentration of half-maximal effect. Put shortly:
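HLA-B HiBit myoblasts, dexamethasone-free medium + 4 ng/ml IFN-b, 24 h compound, 11-pt 1:3 from 46 uM final. Readout: Nano-Glo HiBiT lytic luminescence after 10 min lysis, RT.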
In general terms: qHTS replaces the single test concentration by a dilution series.

Experiment [2] concerns the target Calcium and integrin-binding protein 1 (Homo sapiens) (UniProt Q99828). Briefly: Primary qHTS for Identification of Calcium Integrin Binding Protein 1 (CIB1) Competitor (AID 1508620). Note: top concentration of the series differs between compounds; % is set by controls: 0 for no effect and ±100 for the full control effect. Put shortly:
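Fluorescence polarization competition: GST-tagged CIB1 (1 uM final) preincubated with compound 15 min at room temperature, then FITC-labelled alphaIIb peptide (100 nM final) added. After 15 min at room temperature, polarization read at Ex 480/Em 540.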

Experiment [3] is described as follows: Primary qHTS for small molecule stabilizers of the endoplasmic reticulum resident proteome: Secreted ER Calcium Modulated Protein (SERCaMP) assay (AID 1508630). Note: % is set by controls: 0 for no effect and ±100 for the full control effect. Put shortly: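 The SH-SY5Y reporter protocol was run at 3 concentrations up to 38.3 uM (primary) or 11 concentrations (follow-up): 16 h compound, 100 nM thapsigargin for 4 h, then extracellular luciferase luminescence.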

Experiment [4] has as its target Cytochrome P450 2D6 (Homo sapiens) (UniProt P10635). Briefly: Cytochrome P450 family 2 subfamily D member 6 (CYP2D6) small molecule antagonists: luciferase biochemical (cell-free) qHTS assay (AID 1645840; active = well fitted curve in the direction sought with a large enough effect in the repeat runs; an effect the other way counts as inactive or inconclusive; note: nearly all actives have a fitted effect of over 55% in size; note: potency is the fitted concentration of half-maximal effect). Put shortly: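 P450-Glo CYP2D6 system: proluciferin substrate converted by enzyme to luciferin, read by luminescence proportional to activity. Enzyme-substrate mix with compound 10 min at room temperature, then NADPH regeneration 1 h before detection reagent.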

Experiment [5] concerns the target Cytochrome P450 2C9 (Homo sapiens) (UniProt P11712). The experiment can be described thus: Cytochrome P450 family 2 subfamily C member 9 (CYP2C9) small molecule antagonists: luciferase biochemical (cell-free) qHTS assay (AID 1645842; active = well fitted curve in the direction sought with a large enough effect in the repeat runs; an effect the other way counts as inactive or inconclusive; note: nearly all actives have a fitted effect of over 55% in size; note: potency is the fitted concentration of half-maximal effect; for activity change, negative = inhibition: % is set by controls: 0 for no effect and ±100 for the full control effect). Put shortly:
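P450-Glo CYP2C9 system: proluciferin substrate with enzyme in mix containing 0.4% BSA, 10 min at room temperature, then NADPH regeneration solution added and incubated 1 h at 37C. Detection reagent stopped reaction; luminescence read after 20 min as RLU.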

The nature of experiment [6]: Primary qHTS for inhibitors of nuclear receptor binding SET domain protein 2 (NSD2) in an isogenic RCH-ACV NSD2 p.E1099K mutant (9B) (AID 1645876). Note: nearly all actives have a fitted effect of over 70% in size. Note: potency is the fitted concentration of half-maximal effect.
Experiment [7] can be described thus: Primary qHTS for inhibitors of nuclear receptor binding SET domain protein 2 (NSD2) in an RCH-ACV wild type WT cells (2C) (AID 1645877). Note: nearly all actives have a fitted effect of over 70% in size. Note: potency is the fitted concentration of half-maximal effect.
Experiment [8] concerns the target Catechol O-methyltransferase (Homo sapiens) (UniProt P21964). The experiment can be described thus: Confirmatory Screen for Target Class Profiling of Small Molecule Inhibitors of Methyltransferases (AID 1745852). For activity change, negative = inhibition: % is set by controls: 0 for no effect and ±100 for the full control effect. The following applies: MTase-Glo luminescence, SAH detection, recombinant enzyme; measured here: COMT max response; stronger effect = lower value.
Experiment [9] has as its target Guanidinoacetate N-methyltransferase (Homo sapiens) (UniProt Q14353). Described as above. Particulars: activity change, negative = inhibition: at 57.3 µM (top of the series).
Experiment [10] addresses Nicotinamide N-methyltransferase (Homo sapiens) (UniProt P40261). The description is as above. The following applies: MTase-Glo luminescence, SAH detection, recombinant enzyme; measured here: NNMT max response; stronger effect = lower value.
The target in experiment [11] is Protein phosphatase 1D (Homo sapiens) (UniProt O15297). The experiment can be described thus: RapidFire Mass Spectrometry qHTS Assay for Modulators of WT P53-Induced Phosphatase 1 (WIP1) (AID 1347424).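 For activity change, negative = inhibition: plate controls were DMSO wells for no effect and GSK830371 inhibitor control at 10 µM for full effect.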 Note: potency is the fitted concentration of half-maximal effect. Put shortly: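 RapidFire MS readout of dephosphorylated VEPPL-S-QETFS product, with 1 uM isotope-labelled peptide standard. Reaction: 10 nM WIP1, 2 uM phosphopeptide substrate, 5 min, room temperature, after 1 h compound preincubation; stopped with 0.5% formic acid.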

The nature of experiment [12]: Primary qHTS for inhibitors of La Crosse Virus (LACV) - induced cell death in SH-SY5Y cells (AID 1508616).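 Note: top concentration of the series differs between compounds; 0% = infected DMSO wells and 100% = uninfected DMSO wells; higher means more rescue of cells from virus-induced death.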 Put shortly: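 Cytopathicity rescue screen: compounds pinned onto SH-SY5Y cells, which are then infected with LACV (MOI 0.01) and held 6 days at 37C. Percent activity is scaled between infected DMSO control and uninfected DMSO control.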
The target in experiment [13] is Calcium and integrin-binding protein 1 (Homo sapiens) (UniProt Q99828). The experiment can be described thus: Confirmatory qHTS for Identification of Calcium Integrin Binding Protein 1 (CIB1) Competitor (AID 1508617). Note: % is set by controls: 0 for no effect and ±100 for the full control effect; nearly all actives have a fitted effect of over 65% in size. Put shortly: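 Compounds at up to 114 uM final met 1 uM GST-tagged CIB1 for 15 min at room temperature (HEPES pH 7.4, 5 mM CaCl2). FITC-labelled alphaIIb peptide, 100 nM, added; polarization read after 15 min more.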

Experiment [14] deals with Protein phosphatase 1D (Homo sapiens) (UniProt O15297). The experiment can be described thus: Rhodamine-PBP qHTS Assay for Modulators of WT P53-Induced Phosphatase 1 (WIP1) (AID 1347425). Note: % of control where 0% means no effect. Put shortly: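 The read-out is the change in Rhodamine-PBP fluorescence (f1 - f0, ex 525/em 598 nm) as Pi is released, read each minute for 11 min. Final reaction: 5 nM WIP1, 10 uM phosphopeptide VEPPL-pS-QETFS, 10 uM Rh-PBP, 50 mM Tris-HCl pH 7.5, 30 mM MgCl2. Compound was preincubated with enzyme for 1 hour at room temperature.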

Experiment [15] can be described thus: A High-Content qHTS Against Drug Library for the Identification of Small Molecules that Inhibit DYT1 Early Onset Primary Dystonia-Associated Cell Pathology (AID 1645839; calls by dose curve). Put shortly: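 Cells were seeded and left for 24 h, then dosed with compound alongside tetracycline induction of mutant EGFP-TorsinA. They were incubated for 48 h, fixed in 4% paraformaldehyde, permeabilized and imaged for mislocalization (%pathology) and cell count.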

Sequence of Calcium and integrin-binding protein 1 (Homo sapiens) (Q99828 whole entry, looked up): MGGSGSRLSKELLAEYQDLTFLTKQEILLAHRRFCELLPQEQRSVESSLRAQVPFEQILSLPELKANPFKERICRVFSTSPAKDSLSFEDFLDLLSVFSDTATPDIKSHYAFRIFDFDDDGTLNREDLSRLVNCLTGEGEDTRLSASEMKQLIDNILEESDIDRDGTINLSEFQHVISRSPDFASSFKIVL
Sequence of Cytochrome P450 2D6 (Homo sapiens) (P10635 whole entry, looked up): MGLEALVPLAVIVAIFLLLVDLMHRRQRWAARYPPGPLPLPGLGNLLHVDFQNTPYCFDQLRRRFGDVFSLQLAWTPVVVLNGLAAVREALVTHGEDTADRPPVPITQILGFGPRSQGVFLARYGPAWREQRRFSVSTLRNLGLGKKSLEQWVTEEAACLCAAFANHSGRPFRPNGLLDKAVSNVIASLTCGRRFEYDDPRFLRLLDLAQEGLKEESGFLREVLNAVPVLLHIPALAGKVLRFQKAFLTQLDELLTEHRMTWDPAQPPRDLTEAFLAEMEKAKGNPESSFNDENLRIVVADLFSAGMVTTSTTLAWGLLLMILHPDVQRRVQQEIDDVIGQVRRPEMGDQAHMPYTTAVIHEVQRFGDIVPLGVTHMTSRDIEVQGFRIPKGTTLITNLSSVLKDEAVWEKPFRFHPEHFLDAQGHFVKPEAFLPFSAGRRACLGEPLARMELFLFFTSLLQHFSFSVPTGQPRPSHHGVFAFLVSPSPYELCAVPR
Sequence of Protein phosphatase 1D (Homo sapiens) (O15297 whole entry, looked up): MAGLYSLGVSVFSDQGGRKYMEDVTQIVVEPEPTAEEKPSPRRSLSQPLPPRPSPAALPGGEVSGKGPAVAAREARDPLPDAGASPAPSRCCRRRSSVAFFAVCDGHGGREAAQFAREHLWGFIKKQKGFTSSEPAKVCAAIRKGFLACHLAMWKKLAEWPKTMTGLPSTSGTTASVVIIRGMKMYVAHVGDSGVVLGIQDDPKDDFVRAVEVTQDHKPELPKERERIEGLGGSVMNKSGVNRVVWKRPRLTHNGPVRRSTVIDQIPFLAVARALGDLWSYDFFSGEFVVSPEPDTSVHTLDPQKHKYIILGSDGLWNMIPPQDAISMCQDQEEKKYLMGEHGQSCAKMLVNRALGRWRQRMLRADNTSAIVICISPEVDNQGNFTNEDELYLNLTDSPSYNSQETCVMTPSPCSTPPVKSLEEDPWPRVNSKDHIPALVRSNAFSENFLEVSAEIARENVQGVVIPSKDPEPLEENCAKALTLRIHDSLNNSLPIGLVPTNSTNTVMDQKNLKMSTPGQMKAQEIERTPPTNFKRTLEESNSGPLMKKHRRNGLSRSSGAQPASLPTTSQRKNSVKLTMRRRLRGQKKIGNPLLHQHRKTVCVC
Sequence of Cytochrome P450 2C9 (Homo sapiens) (P11712 whole entry, looked up): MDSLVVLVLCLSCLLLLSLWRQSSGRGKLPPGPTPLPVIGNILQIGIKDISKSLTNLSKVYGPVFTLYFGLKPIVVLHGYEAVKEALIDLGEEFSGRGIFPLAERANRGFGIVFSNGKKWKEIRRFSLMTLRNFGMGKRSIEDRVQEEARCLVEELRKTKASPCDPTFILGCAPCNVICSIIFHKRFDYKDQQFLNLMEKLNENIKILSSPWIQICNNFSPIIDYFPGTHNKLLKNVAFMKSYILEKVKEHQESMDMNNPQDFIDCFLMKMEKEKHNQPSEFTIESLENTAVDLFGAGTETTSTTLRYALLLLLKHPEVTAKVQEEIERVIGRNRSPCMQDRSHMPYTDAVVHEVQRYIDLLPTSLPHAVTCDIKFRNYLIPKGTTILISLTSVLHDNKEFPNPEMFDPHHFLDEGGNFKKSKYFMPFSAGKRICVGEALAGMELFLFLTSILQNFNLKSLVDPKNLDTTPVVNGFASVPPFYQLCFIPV
Sequence of Catechol O-methyltransferase (Homo sapiens) (P21964 whole entry, looked up): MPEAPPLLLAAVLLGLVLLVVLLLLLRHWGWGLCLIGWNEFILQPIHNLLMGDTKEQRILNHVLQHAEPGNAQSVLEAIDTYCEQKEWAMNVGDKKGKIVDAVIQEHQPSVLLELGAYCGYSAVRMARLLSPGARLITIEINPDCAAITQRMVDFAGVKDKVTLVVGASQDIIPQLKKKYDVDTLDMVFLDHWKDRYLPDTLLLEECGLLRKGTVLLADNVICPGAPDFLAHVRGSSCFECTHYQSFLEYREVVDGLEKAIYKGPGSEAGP
Sequence of Nicotinamide N-methyltransferase (Homo sapiens) (P40261 whole entry, looked up): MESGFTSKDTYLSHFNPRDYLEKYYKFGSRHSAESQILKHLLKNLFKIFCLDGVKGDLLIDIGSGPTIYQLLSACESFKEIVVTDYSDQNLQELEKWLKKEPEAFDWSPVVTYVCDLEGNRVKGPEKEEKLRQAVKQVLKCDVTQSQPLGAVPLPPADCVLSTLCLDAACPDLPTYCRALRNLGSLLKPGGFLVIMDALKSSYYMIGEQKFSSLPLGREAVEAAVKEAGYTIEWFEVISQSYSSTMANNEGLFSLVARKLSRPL

Consider `N#Cc1c(C2CCNCC2)cc(-c2c(O)cccc2OCC2CC2)nc1N`, for which the Potency in experiment [1] is 8.29 µM (active); in experiment [4] it was 674 nM (active); in experiment [5], 8.49 µM (active); in [6], 11.8 µM (active); in [7] it was 9.34 µM (active). Also, the Potency result in experiment [2] is “inactive”. The outcome in experiment [3] was “inactive”. Further, the activity is -9.7% in [8] and -55.9% in [10]. In addition, in [9], the activity change, negative = inhibition was determined as 0.393%.

On to `COc1ccc(C[C@@H](C)[C@@H](C)Cc2ccc(OC)c(OC)c2)cc1OC`, for which the Potency result in experiment [1] and in experiment [2] was “inactive” throughout. Besides, in experiment [3], the outcome was “inactive”. The Potency in [5] was 3.01 µM (active).

Take `CCCCCCCCCCCC(CC1OC(=O)C1CCCCCC)OC(=O)C(CC(C)C)NC=O` (stereo not drawn): the Potency entry in experiment [1] and in experiment [2] was “inactive” each time.

Take `Cc1ccc(-n2[nH]c(C)c(N=Nc3cccc(-c4cccc(C(=O)O)c4)c3O)c2=O)cc1C`: the Potency entry in experiment [1] and in experiment [5] was “inactive” in each case. Also, the Potency in experiment [11] is 12.6 µM (active); in [4], 4.9 µM (active) and 7.56 µM (active). In addition, the outcome in experiment [12] is “inactive”.

As to `Cc1cc(O)c2c(c1)C(=O)c1cccc(O)c1C2=O`, the Potency entry in experiment [1], in [2], in experiment [4], in [5], in experiment [6] and in experiment [7] was “inactive” throughout. Also, in [3], the outcome was “inactive”.

As for `CN(C)CCN1C(=O)c2cccc3cc(N)cc(c23)C1=O`, the Potency in experiment [1] was 10.4 µM (active); in experiment [6] it was 5.25 µM (active); in experiment [7], 4.17 µM (active). Besides, in experiment [13], the Potency entry was “inactive”. Also, in experiment [3], the outcome was “inactive”.

Take `C=CC(=O)Nc1ccc2ncnc(Nc3ccc(OCc4cccc(F)c4)c(Cl)c3)c2c1`: the Potency in experiment [1] was 10.4 µM (active); in experiment [5], 3.38 µM (active); in experiment [6], 7.28 µM (active) and 5.9 µM (active); in experiment [7], 8.17 µM (active) and 4.68 µM (active). The Potency entry in [2] and in experiment [4] was “inactive” throughout. For the same compound, the outcome in [3] was “inactive”.

Turning to `C=Cc1c(C)c2cc3nc(cc4[nH]c(cc5nc(cc1[nH]2)C(C)=C5CCC(=O)O)c(CCC(=O)OC)c4C)[C@@]1(C)C3=CC=C(C(=O)OC)[C@H]1C(=O)OC`, the Potency entry in experiment [1], in experiment [2] and in experiment [6] was “inactive” throughout. Moreover, in experiment [3], the outcome is “inactive”. Also, the Potency in experiment [5] was 26.8 µM (active).

As to `Oc1cc(-c2nc(-c3ccccc3)[nH]c2-c2ccncc2)ccc1Cl`, the Potency in [1] was 16.5 µM (active); in [4], 756 nM (active); in experiment [5], 1.69 µM (active); in experiment [6] it was 11.8 µM (active) and 18.3 µM (active); in [7], 13.2 µM (active) and 16.4 µM (active). The Potency result in experiment [2] was “inactive”. The outcome in experiment [3] is “inactive”.

Regarding `CCCCC(=O)O[C@]1(C(=O)CO)[C@@H](C)C[C@H]2[C@@H]3CCC4=CC(=O)C=C[C@]4(C)[C@@]3(F)[C@@H](O)C[C@@]21C`, the Potency result in experiment [1], in experiment [11], in [2] and in experiment [6] was “inactive” throughout. Also, the outcome in experiment [14], in experiment [12], in experiment [3] and in experiment [15] was “inactive” each time. Besides, the Potency in experiment [5] is 15.5 µM (active); in [7], 8.4 nM (active) and 33.2 nM (active).

For the compound `O=C1CSC(=O)N1C(CCc1ccncc1)COc1ccc(-c2cccc([N+](=O)[O-])c2)cc1` (stereo not drawn), the Potency entry in [1], in [2] and in experiment [4] was “inactive” throughout. The outcome in experiment [3] is “inactive”. The Potency in [6] was 14.8 µM (active); in experiment [7] it was 11.8 µM (active).
